This note sets out measurements from PubChem BioAssay.

Assay [1] in a line: inhibitors of CD8+ T cell-vesicle binding, pilot screen, LFA-1/ICAM-1 modulator project, MLPCN validation set, flow cytometry (AID 2523;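 active = response below a set limit, under 55% cells CD8-positive and vesicle-bound, and CD8 cells' 90th-percentile brightness under 279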;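 as to vesicle binding response: mean PE anti-B7-1 fluorescence of CD8+ cells relative to row control; 100% = QL9-loaded vesicles with DMSO vehicle in the same plate row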). The settings on record: 2C mouse CD8+ T cells, at 7 µM, stronger effect = lower value; double positive events: measured here: CD8+/vesicle+ event percentage.
The target in assay [2] is Integrin beta-1 (Homo sapiens) + Integrin alpha-4 (Homo sapiens) (UniProt P13612+P05556). Kind of assay: inhibition of HUTS-21 binding to VLA-4, pilot screen, VLA-4 allosteric modulator project, U937 cells, HUTS-21 mAb, flow cytometry, validation set (AID 2674;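 active = inhibition above 50%, about 3 SD of the validation set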;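 also: antibody binding induced by the VLA-4 ligand LDV present at three times its Kd; 0% = LDV ligand with antibody and no compound and 100% = antibody without LDV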). Particulars: HUTS-21 LIBS mAb binding, at 6.7 µM, stronger effect = higher value. (In general: In flow cytometry, cells or beads pass a laser one at a time.)

Assay [3] is described as follows: superoxide lowering in aged yeast cells, pilot screen, validation compound set (AID 2706;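 active = superoxide response below 65% of plate, a cut near 3 SD across the whole screen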;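 also: yeast exposed to compound for one week at 30 degrees C before staining; 100% = mean of all compound wells on the same plate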). The settings on record: S. cerevisiae aging, superoxide DHE fluorescence; at 10 µM; stronger effect = lower value.
In assay [4] the target is Beta-adrenergic receptor kinase 1 (Homo sapiens) (UniProt P25098). Kind of assay: GRK2 binders displacing RNA aptamer, biochemical, validation, human GRK2, bead flow cytometry (AID 488806;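 active = aptamer binding inhibition above 30%, about 3 SD of noise from non-fluorescent compounds; inactive = inhibition at or below 30%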). The settings on record: bead-bound GRK2, FAM-aptamer displacement, at 10 µM, stronger effect = higher value.
Assay [5] addresses AP-2 complex subunit beta (Homo sapiens) (UniProt P63010). Kind of assay: inhibitors of arrestin peptide binding to AP2, pilot screen, biochemical, validation set, GST-AP2 beads, flow cytometry (AID 504541;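 active = inhibition above 54%, about 3 SD of non-fluorescent compounds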;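 also: AP2 carries R879A mutation and is captured from E. coli lysate; bead-bound FITC arrestin peptide fluorescence measuring arrestin peptide binding to AP2; 0% = DMSO wells and 100% = excess unlabeled arrestin peptide control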). The settings on record: FITC arrestin peptide, at 10 µM, stronger effect = higher value.
Assay [6] in a line: yeast V-ATPase proton transport modulators, S. cerevisiae, pHLuorin, HTS validation (AID 504600; in the data active = response above about 15%;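 also: plate controls were DMSO for no effect and reference compound for full effect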). The settings on record: S. cerevisiae pHLuorin cytosolic pH, at 10 µM, stronger effect = higher value.
Assay [7] relates to anti-desmoglein-3 scFv antibody binding to human DSG3. Kind of assay: inhibitors of anti-DSG3 scFv binding to DSG3, pilot screen, biochemical, validation compound set, bead-based, flow cytometry (AID 588368;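 active = binding below the plate cutoff, the plate median minus 3 SD, with a reading above zero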;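 also: signal is the median channel fluorescence of bead-bound GFP antibody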). The settings on record: Protein G beads, DSG3-Fc, scFv-GFP binding, at 10 µM, stronger effect = lower value.
The subject of assay [8] is Botulinum neurotoxin type F light chain protease (Clostridium botulinum). Kind of assay: Botulinum neurotoxin type F light chain protease inhibition, multiplex microsphere flow cytometry, validation set (AID 588459). Particulars: multiplex microsphere protease substrate cleavage assay, at 10 µM, stronger effect = higher value.
Assay [9] has as its target Botulinum neurotoxin type A (Clostridium botulinum) (UniProt P0DPI0). Kind of assay: BoNT/A light chain protease inhibitors, biochemical, multiplex microsphere flow cytometry, validation set (AID 588460). The settings on record: at 10 µM, stronger effect = higher value.
Assay [10] has as its target Lethal factor (Bacillus anthracis) (UniProt P15917). Kind of assay: Lethal factor protease inhibitors, Bacillus anthracis, multiplex microsphere cleavage assay, validation set (AID 588461). Particulars: flow cytometry, at 10 µM, stronger effect = higher value.
The nature of assay [11]: inhibitors of fungal efflux pumps CDR1, CDR2, MDR1, pilot screen, validation compound set, multiplex, phenotypic (AID 588506;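 active = efflux inhibition above 0.42, the validation set average plus 4 SD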;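 also: Nile Red retained in cells so higher fluorescence means more efflux inhibition; 0 = negative control wells and 1 = enniatin B 25 µM full block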). Particulars: S. cerevisiae pump-expressing triplex, Nile Red efflux flow cytometry; at 10 µM; stronger effect = higher value.
The target of assay [12] is ATP-binding cassette sub-family B member 6 (Homo sapiens) (UniProt Q9NP58). The assay is described as follows: ABCB6 transporter inhibitors, pilot screen, K562-ABCB6 cells, flow cytometry, validation set (AID 588550;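 active = inhibition above the screen-wide mean plus 3 SD, about 51%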;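 also: 0% = DMSO wells and 100% = benzethonium chloride 70 µM positive control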). The settings on record: K562-ABCB6 porphyrin accumulation, 1 h, at 10 µM, stronger effect = higher value.
The nature of assay [13]: promoters of myeloid differentiation in arrested cells, primary screen, cell-based, GFP/MAC1 double positive, flow cytometry, validation set (AID 588685;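 active = differentiation response of at least 50%, scaled between solvent and reference control, from cells with both markers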;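 also: compound exposure lasts four days before antibody staining and flow analysis; 0% = DMSO wells and 100% = 5 µM fulvestrant positive control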). Particulars: ER-HoxA9 marrow cells, stronger effect = higher value.
The nature of assay [14]: RPL19A-GFP modulators, yeast TOR pathway, confirmation, cell-based, S. cerevisiae, flow cytometry, cherry picks, mother/daughter gates (AID 2270;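 active = GFP response below 50% of the DMSO control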). Particulars: S. cerevisiae RPL19A-GFP strain, 3 h, at 10 µM, stronger effect = lower value, 100 = same GFP as DMSO wells.
A short description of assay [15]: LAP4-GFP expression modulators in yeast, confirmation, cell-based, cherry picks, flow cytometry, mother/daughter gates (AID 2271;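 active = GFP response above 150% of the DMSO control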;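 also: ratio of sample to DMSO plate mean so 100% equals DMSO level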). The settings on record: S. cerevisiae LAP4-GFP strain, 3 h, at 10 µM, stronger effect = higher value.
The nature of assay [16]: modulators of CIT2-GFP expression in yeast, confirmation, S. cerevisiae, GFP fusion, cherry picks, mother/daughter gates (AID 2274;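 active = GFP response above 150% of the DMSO level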). Particulars: S. cerevisiae CIT2-GFP strain, flow cytometry, 3 h, at 10 µM, stronger effect = higher value.
The target in assay [17] is Beta-2 adrenergic receptor (Homo sapiens) (UniProt P07550). The assay is described as follows: beta2AR agonists driving receptor internalization, pilot screen, cell-based, FAP fluorogen, flow cytometry, validation set (AID 504459;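 active = percent response above 42, roughly 3 SD of non-fluorescent test compounds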;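 also: agonist-driven loss of surface beta2AR via internalization measured by FAP dye flow cytometry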). Particulars: Am2.2-beta2AR cells, FAP surface receptor flow cytometry; at 10 µM; stronger effect = higher value.
Where [18] appears, read: measured here: daughter cell gate.
Setting [19] is: measured here: mother cell gate.
[20] abbreviates: measured here: daughter cell gate response.
Setting [21] is: measured here: mother cell gate response.

The source made the active and inactive calls. Unless noted, no rule for the calls is given here.

As for `Nc1ccc([As](=O)(O)O)cc1`, the double positive events in assay [1] amounted to 53.2%. For the same molecule, in assay [1], the vesicle binding response is 190% (inactive). In addition, the inhibition (in general, the change of the read-out against control, counted positive when it falls) in [2] was 7.22% (inactive); in assay [5], -9.89% (inactive); in assay [8] it was -3.5% (inactive); in [9], -1.7% (inactive); in assay [10], 6.8% (inactive); in [12], 3% (inactive). Also, in [3], the superoxide response (% of plate) is 108% (inactive). In addition, the aptamer binding inhibition in assay [4] was 2% (inactive). Further, the response in assay [6] was -3.63% (inactive). In addition, the binding (% of control) in assay [7] was 99.6% (inactive). The efflux inhibition (fraction of control) in assay [11] was -0.35 (inactive). The differentiation response in assay [13] was -0.2% (inactive).
For the molecule `CCN(CC)CC#CCOC(=O)C(O)(c1ccccc1)C1CCCCC1` (configuration not stated), the inhibition is -1.7% (inactive) in assay [8] and 0.6% (inactive) in assay [9].
Taken in the same sequence, the figures for `c1cc(-c2ccncc2)ccn1` were 0.7% (inactive) and -1.9% (inactive).
On to `O=C(O)c1nn(Cc2ccc(Cl)cc2Cl)c2ccccc12`, for which the values for the GFP response vs DMSO in [14], in assay [14] (setting [18]) and in assay [14] (setting [19]) were 101% (inactive), 98.7% and 104%, respectively. Moreover, the GFP response relative to DMSO in assay [15] was 103% (inactive); in assay [15] (setting [20]), 100%; in [15] (setting [21]), 102%. Besides, the GFP response, % of DMSO in [16] is 93.9% (inactive); in assay [16] (setting [18]) it was 91.5%; in assay [16] (setting [19]), 94.4%.
In assay [1], `CC12CN3CC(c4ccccc4)(CN(C1)C31CCCCC1)C2=O` yielded a double positive events of 60.1%. For the same molecule, the vesicle binding response in assay [1] is 232% (inactive). The inhibition in assay [2] is 9.13% (inactive); in assay [5] it was -0.95% (inactive); in assay [8], 2.1% (inactive); in assay [9] it was -0.1% (inactive); in [10], -2.8% (inactive); in assay [12], -51% (inactive). Besides, in assay [3], the superoxide response (% of plate) was 90.5% (inactive). In addition, in assay [4], the aptamer binding inhibition is 4% (inactive). For the same molecule, the response is 15.3% (inactive) in assay [17] and 0.31% (inactive) in assay [6]. Besides, the binding (% of control) in [7] was 99.5% (inactive). Also, the efflux inhibition (fraction of control) in assay [11] is -0.03 (inactive). Further, in assay [13], the differentiation response is 13.6% (inactive).
Take `COc1ccc(N2C(=O)/C(=C/c3ccco3)C(=O)NC2=S)cc1`: the GFP response vs DMSO in assay [14] is 97.4% (inactive); in assay [14] (setting [18]) it was 102%; in assay [14] (setting [19]), 91.4%. Also, the GFP response relative to DMSO in [15] was 91.4% (inactive); in assay [15] (setting [20]), 94.1%; in [15] (setting [21]), 94.2%. Besides, the GFP response, % of DMSO in assay [16] is 91.3% (inactive); in [16] (setting [18]) it was 103%; in assay [16] (setting [19]) it was 83.7%.
The molecule `Clc1ccc(COC(Cn2ccnc2)c2ccc(Cl)cc2Cl)c(Cl)c1` (configuration not stated) yielded a double positive events in [1] of 71.9%. The vesicle binding response in assay [1] is 306% (inactive). Also, the inhibition in assay [2] is -1.12% (inactive); in [5], -8.06% (inactive); in assay [8], 0.4% (inactive); in assay [9], -0.5% (inactive); in assay [10], -5.1% (inactive); in assay [12], 5% (inactive). Besides, the superoxide response (% of plate) in [3] is 76.7% (inactive). Also, in assay [4], the aptamer binding inhibition is 4% (inactive). Besides, the response was -12.4% (inactive) in assay [17] and 75% (active) in assay [6]. Also, in assay [7], the binding (% of control) is 104% (inactive). For the same molecule, in [11], the efflux inhibition (fraction of control) was 0.33 (inactive). The differentiation response in assay [13] was -1.05% (inactive).
As to `O=C1NC(=S)N(c2ccccc2)C(=O)/C1=C/c1ccco1`, the GFP response vs DMSO is 98.8% (inactive) in [14] and 91.4% in [14] (setting [19]). In addition, the GFP response relative to DMSO in assay [15] was 112% (inactive); in assay [15] (setting [20]), 116%; in [15] (setting [21]), 111%. The GFP response, % of DMSO in [16] is 84.8% (inactive); in [16] (setting [19]), 65.5%.
As to `c1ccc2c(c1)OCC(C1=NCCN1)O2` (configuration not stated), the double positive events in assay [1] was 56.2%. In addition, in [1], the vesicle binding response is 163% (inactive). The inhibition is 0.69% (inactive) in [2]; -3.31% (inactive) in assay [5]; -2.1% (inactive) in assay [8]; 0.1% (inactive) in [9]; 0.2% (inactive) in assay [10]; 7% (inactive) in assay [12]. Besides, the superoxide response (% of plate) in assay [3] was 90.8% (inactive). For the same molecule, the aptamer binding inhibition in assay [4] was 1% (inactive). The response in assay [6] was 3.01% (inactive). Besides, the binding (% of control) in assay [7] was 99.6% (inactive). The efflux inhibition (fraction of control) in assay [11] was -0.12 (inactive). Further, the differentiation response in assay [13] was -19.6% (inactive).
